Measurements: ChEMBL document CHEMBL4513216, “Probing the Open Global Health Chemical Diversity Library for Multistage-Active Starting Points for Next-Generation Antimalarials” (ACS Infect Dis, 2020)
Screen size: about 68,000 compounds; about 2,700 (4%) showed an effect of 50% or more. The sample holds strong results, similar compounds and a random draw of the others, so the mix is not that of the screen.

Each compound was assayed on Plasmodium berghei (assay: Screen against P. berghei liver stage (PbLuc), transformed with Luciferase, at 2uM). Conditions: tested at 2 uM.
Format: functional, HepG2
`COCCO[C@@H]1CCN(C(=O)c2ccc[nH]2)[C@H]1Cc1cnn(C)c1` gave an INHIBITION of 66.69%. With `Cc1ccc(CN2CC[C@H]3O[C@@H](C(=O)N4CCCO4)CC[C@H]32)s1` the INHIBITION was -25.79%. `O=C1C(Sc2nnnn2C2CC2)CCN1c1ccccc1F` (centres undefined) was tested, and the INHIBITION was 21.82%. With `CN(CC(=O)NCCC#N)C(c1ccccc1)c1ccc(F)cc1` (centres undefined) the INHIBITION was 13.11%. Work on `CC(C)NC(=O)c1nnn(-c2cccc(C(F)(F)F)c2)c1C1CC1` yielded an INHIBITION of -66.52%. In the case of `O=C(c1ccc2c(c1)[nH]c(=O)n2C1CCC(O)CC1)N1CCOCC1` (centres undefined), the INHIBITION is reported as 42.8%. Work on `CC(=O)N1CCC(Oc2ccc(Cl)cn2)CC1` yielded an INHIBITION of 64.16%. `COc1nc2c(cc1C(=O)N1C[C@H](N)C[C@H]1C(=O)NC(C)C)CCC2` gave an INHIBITION of 43.8%. `Cc1noc2nc(C3CCCN(Cc4ccncc4)C3)cc(C(F)F)c12` (centres undefined) was tested, and the INHIBITION was 63.66%. For `CCS(=O)(=O)N1C[C@@H](Oc2ccccn2)[C@H]2OCCC[C@H]21`, the INHIBITION was 13.38%. For `O=C(Nc1ccc2c(c1)OCO2)N1CCN(CCn2ccnc2)CC1`, the INHIBITION was 58.59%. Work on `CCOCCN1CCN(Cc2cccc(C(=O)N(C)C)c2)CC1` yielded an INHIBITION of 10.62%. `Cc1noc([C@H]2CC[C@@H]3[C@@H](CCN3S(=O)(=O)C3CC3)O2)n1` showed an INHIBITION of 1.83%. `C=Cc1ccc(C(=O)NC2CCCc3nc(N(C)C)ncc32)cc1` (centres undefined) was tested, and the INHIBITION was 34.61%. `CC(C)c1cc(C2CCCN2C(=O)c2cn3ccsc3n2)no1` (centres undefined) gave an INHIBITION of -46.68%. `COc1c(CNC2CCCOc3ccccc32)c(C)nn1C` (centres undefined) showed an INHIBITION of -18.88%. `COCCn1c2c(ccc1=O)CC(NCc1cccnc1OC)CC2` (centres undefined) gave an INHIBITION of -1.81%. Work on `Cn1ccc(C(=O)N2CCC(c3cc(CCO)n(C)n3)C2)n1` (centres undefined) yielded an INHIBITION of -14.3%. In the case of `CC(CN1CCOCC1)NC(=O)N1CCCC1` (centres undefined), the INHIBITION is reported as 34.93%. Compound `CNS(=O)(=O)c1ccc(CNC(=O)C2CCCO2)cc1` (centres undefined) has an INHIBITION of 52.17%. `CCn1c(CN2CCN(CC(N)=O)CC2)nc2c(F)cccc21` was tested, and the INHIBITION was 27.55%. `c1ccc2oc(CCCN3CCOC(Cn4cncn4)C3)nc2c1` (centres undefined) showed an INHIBITION of 53.11%. Compound `CN1CCCN(c2ccc(F)cc2CNC(=O)c2ccsc2)CC1` has an INHIBITION of 31.05%. `CC(C)N1C(=O)CN(CCCO)CC1(C)C` showed an INHIBITION of -4.81%. `CN(C)c1nc2c(c(N(C)C)n1)CCN(C(=O)CN1CCC(O)CC1)C2` showed an INHIBITION of 13.99%. In the case of `C[S+]([O-])c1nncn1CC(=O)c1ccc(Cl)c(Cl)c1` (centres undefined), the INHIBITION is reported as 20.66%. In the case of `CCn1cnnc1C1CCN(C(=O)c2cc(F)ccc2OC)CC1`, the INHIBITION is reported as 27.5%. `Cc1cccc(S(=O)(=O)N2C[C@@H]3C[C@@H](c4nc(C)no4)O[C@@H]3C2)c1` gave an INHIBITION of 0.8%. `Cc1cc(C(=O)N2CCN(c3nc4c(C(C)C)cccc4s3)CC2)no1` gave an INHIBITION of 23.65%. `Cn1cc(C(=O)NCc2cn3c(n2)CN(Cc2ccccn2)CC3)cn1` showed an INHIBITION of 53.98%. Compound `CCOc1nnc(CN2CCN(CCOC)C(CC)C2)s1` (centres undefined) has an INHIBITION of -8.54%. In the case of `CCn1c(CC2CCN(C(=O)c3cc(C(C)C)n[nH]3)CC2)n[nH]c1=O`, the INHIBITION is reported as 3.06%. `CCN(CC1CCCO1)C(=O)Nc1ccc(F)cc1OC` (centres undefined) was tested, and the INHIBITION was 22.1%. `NC(=O)CCn1ccc(NC(=O)c2ccc(OCC3CC3)cc2)n1` showed an INHIBITION of -52.01%. `CN(CCCNS(=O)(=O)N1CCC2(CC1)OCCO2)c1ccccc1` was tested, and the INHIBITION was 0.12%. `Cn1ccnc1SCCNC(=O)CC1CCc2ccccc21` (centres undefined) showed an INHIBITION of 1.88%. `c1cc(CN2CCC3(CCOCC3COCC3CC3)CC2)ccn1` (centres undefined) was tested, and the INHIBITION was 50.17%. In the case of `CCC(C)NC(=O)NCCCn1nc2ccccn2c1=O` (centres undefined), the INHIBITION is reported as 55.7%. In the case of `CC(C)(C)c1cnc(CN2CCC[C@H]2CO)o1`, the INHIBITION is reported as 56.72%. `N#Cc1cc(F)c(N2CCC(NS(=O)(=O)c3cccs3)CC2)c(F)c1` showed an INHIBITION of 24.17%. Work on `Cc1nc(C)n(CC2CCCN(c3ccc(C#N)cn3)C2)n1` (centres undefined) yielded an INHIBITION of 13.24%. For `CC[C@@H]1N(CC2CCOCC2)CCC[C@]12CCC(=O)N2`, the INHIBITION was 20.88%. Compound `c1ccc2nc(CN3CCCC3c3noc(C4CC4)n3)ccc2c1` (centres undefined) has an INHIBITION of 0.74%. For `c1ccc(Cc2noc(CN3CCOC(Cn4cccn4)C3)n2)cc1` (centres undefined), the INHIBITION was -0.6%. With `COc1ccc(OCc2cc(C(=O)N3CCSCC3)n[nH]2)c(Cl)c1` the INHIBITION was 8.48%. `Cc1cc(C(F)(F)F)nc(N2CCN(Cc3nccn3C)CC2)n1` gave an INHIBITION of 10.91%. `COCCN1CCC(C(=O)c2cc(F)ccc2F)CC1` showed an INHIBITION of -11.34%. With `COc1ccc(NC(=O)NC(C)Cn2cccn2)cn1` (centres undefined) the INHIBITION was -40.27%. `CCn1cc(S(=O)(=O)N2CCC(C3CCCCN(C)C3=O)CC2)c(C)n1` (centres undefined) gave an INHIBITION of -12.21%. In the case of `c1cnn(CC2CCCCN2Cc2noc(C3CC3)n2)c1` (centres undefined), the INHIBITION is reported as -10.47%. Work on `Cc1cc(C)n(CC2CCCN2C(=O)c2cccc3c2OCO3)n1` (centres undefined) yielded an INHIBITION of -72.55%. `CC(=O)N[C@@H]1CN(C(=O)CC2CC2)C[C@H]1O` showed an INHIBITION of 53.16%. Compound `CCN(CC)CCCC(C)NC(=O)c1ccccc1-n1cccn1` (centres undefined) has an INHIBITION of 19.33%. Work on `CCCN1C[C@@H]2CC[C@H]1CN(Cc1ccc(Cn3cccn3)cc1)C2` yielded an INHIBITION of 75.43%. `COC(=O)[C@H](CCSC)NC(=O)Cc1c(C)nn(-c2ccccc2)c1C` gave an INHIBITION of 4.89%. Compound `CCc1c(C(=O)NCC(=O)OCC2CC2)cnn1-c1ccc(C)cc1` has an INHIBITION of -14.3%. Compound `Cc1nnc2n1CCN(C(=O)CN1C(=O)CSc3ccccc31)C2` has an INHIBITION of -14.79%. With `Cc1ccc(CN(Cc2ccccn2)C(=O)CCC2CCCN(C)C2)s1` (centres undefined) the INHIBITION was 50.59%. `Cc1cc(NC(=O)NCC(C(C)C)N2CCOCC2)n(C)n1` (centres undefined) was tested, and the INHIBITION was 11.63%. `O=C(c1ccncc1F)N1CC2CC1(C(=O)N1CCCC1)C2` showed an INHIBITION of 33.14%. Work on `CC(=O)Nc1nc(C(=O)N2CCCC(n3ccnc3)C2)cs1` (centres undefined) yielded an INHIBITION of 18.46%. `Cc1noc(C)c1CNCC1COCc2c(-c3ccoc3)nnn2C1` (centres undefined) was tested, and the INHIBITION was 22.84%. Work on `Cn1nc(C2CCCC2)c(-c2ccc3c(c2)OCO3)c1N` yielded an INHIBITION of 53.33%. For `Cn1nc(Cn2cccn2)c2c1CN(Cc1ccoc1)C2`, the INHIBITION was 15.34%. `O=S(=O)(NCCCn1cncn1)c1ccc2c(c1)CCO2` showed an INHIBITION of -9.13%. `O=C(CCC(=O)NCc1cccc(Br)c1)NCCN1CCCC1` gave an INHIBITION of -64.94%. `Nc1cc2c(nn1)CCN(C(=O)c1csc(-c3cccs3)n1)C2` gave an INHIBITION of 38.67%. Work on `Cc1cc(C)nc(N2CCCC(C)(c3[nH]ncc3C(=O)N(C)C)C2)n1` (centres undefined) yielded an INHIBITION of -81.44%. In the case of `Cc1ccc(-c2nc(CN3CCn4c(C)nnc4C3)cs2)o1`, the INHIBITION is reported as 42.58%.
